Screening data (PubChem)
Compounds with a hit are over-represented: about 3.5% of the library has one in this group of screens.
C8 TRAIL sens – caspase-8 TRAIL sensitization; NB7+C8 cells + TRAIL, ATPlite viability luminescence; inhibition (viability loss, TRAIL sensitization), % at 10 µM; 1% of 360,000 active; AID 624354;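 active means compounds causing at least 50% loss of cell viability in the single-dose screen, relative to plate controls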
HSP90 refold inh – HSP90 refolding inhibition in rabbit reticulocyte lysate; luciferase refolding luminescence, 3 h; inhibition, % at 5.6 µM; 0.91% of 290,000 active; AID 1789;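 active means inhibition above the screen-wide mean plus 3 SD, computed separately per campaign, cut at about 16% in these data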;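 further: inhibitors lower the luminescence because luciferase stays unfolded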
Platelet DG rel – platelet dense granule release activity | human platelet-rich plasma, SFLLRN dense granule ATP release, luminescence | 0.22% of 300,000 active | AID 1663 | inhibition, %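 (compounds screened at 7.5 µM in platelet-rich plasma)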;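 active means mean replicate score, as percent of positive control, at or above 50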
TROY signal inh – blocks TROY-dependent signaling in reporter cells; 0.98% of 360,000 active; Q293 LMP1-TROYcd NF-kB luciferase reporter, 4 h; inhibition, % at 10 µM;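 active means compounds whose plate-normalised and pattern-corrected inhibition of the luciferase reporter signal at the single screening dose is 50% or more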
TWEAK-Fn14 inh – TWEAK-Fn14 signaling inhibition; TWEAK-stimulated Fn14 reporter cells, luciferase luminescence, 8 h; inhibition, % at 10 µM; 2% of 360,000 active; AID 1159606; in the data active means inhibition above about 50%
PPC-1+TRAIL kill – compounds killing PPC-1 cancer cells with TRAIL present (potentiator screen, no TRAIL-free arm); cell killing (% activity), % at 4 µM or 5 µM; 0.41% of 220,000 active; PPC-1 cells + TRAIL, ATPLite viability luminescence; AID 1443;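 active means cell killing above 50% in the first pass at 4 µM, then a duplicate retest at 5 µM averaging 50% or more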
A number is an active result; . = inactive; ? = inconclusive; / = not tested or not shown.

SMILES	C8 TRAIL sens	HSP90 refold inh	Platelet DG rel	TROY signal inh	TWEAK-Fn14 inh	PPC-1+TRAIL kill
CCCCCC(=O)Nc1nc(C)c(-c2csc(Nc3ccccc3OC)n2)s1	.	.	.	.	.	.
O=C(CSc1cccc2cccnc12)N/N=C/c1ccc(O)cc1	.	.	.	.	.	.
O=C(C(c1ccccc1)C(O)c1ccccc1)N1CCOCC1 (centres undefined)	.	/	/	.	.	/
Cc1cc2nc(C(C)(C)C)c(CC3CCCCC3)n2c(C)c1Br	.	/	/	.	.	/
CC(=O)c1ccc(NC(=O)Nc2ccccc2)cc1	60	.	.	.	.	.
Cc1cc(N2CCC(C(=O)NC3CC3)CC2)nc(-c2ccccc2)n1	.	.	.	.	.	.
CC1=NCC(C)c2c1[nH]c1ccccc21 (centres undefined)	.	.	.	75	.	.
CC1(C)CC(=O)C(C2C3=C(CC(C)(C)CC3=O)Oc3c(Br)cc(Br)cc32)=C(O)C1 (centres undefined)	.	.	.	.	62	/
COc1cc(-c2cnc3c(NC=O)cc(-c4ccccc4Cl)cn23)cc(OC)c1OC	.	/	/	.	59	/
O=S1(=O)c2cccc3cccc(c23)N1Cc1nnc(-c2ccccc2Br)o1	.	.	.	.	.	.
CCOc1ccccc1N1CCN(CC(=O)Nc2ccccc2C(=O)NC2CC2)CC1	.	/	/	.	.	/
N=c1c(C(=O)NC2CCCCC2)cc2c(=O)n3ccccc3nc2n1Cc1ccco1	.	.	.	.	85	/
COc1cccc(-c2[nH]nc3c2C(c2ccsc2)C(C#N)=C(N)O3)c1 (centres undefined)	.	16	.	.	.	.
COc1ccc2nc(NC(=O)c3cccc(OCc4c(C)noc4C)c3)sc2c1	.	.	.	.	52	.
COc1ccc(-n2nc(C(=O)NCC(=O)N3CCN(c4ccccc4F)CC3)c3ccccc3c2=O)cc1	72	.	.	.	.	/
CN1OC[C@@H]2CN3C(=O)N(c4cccc5ccccc45)c4ccccc4[C@@H]3C[C@@H]21	.	/	/	.	.	/
Cc1ccc(C(=O)Nc2sc(C)c(-c3ccccc3)c2C(N)=O)cc1[N+](=O)[O-]	.	.	.	87	98	.
O=c1ccc(=O)n(-c2ccccc2)[nH]1	.	.	.	.	.	.
COc1ccccc1NC(=O)c1oc2ccccc2c1C	.	/	/	.	.	/
O=C(CCS(=O)(=O)c1ccccc1)Nc1cccc(-c2nc3ccccc3s2)c1	54	.	.	57	87	.
OCCC1CN(Cc2ccc(Oc3ncccn3)cc2)CCN1Cc1ccc(F)c(F)c1 (centres undefined)	.	.	.	.	.	.
CC(C)=CCc1cc([C@@H]2CC(=O)c3ccc(O)c(CC=C(C)C)c3O2)ccc1O	.	/	.	.	58	/
Cc1ccc(C)c(Nc2cc(C)nc3ccccc23)c1	.	/	.	.	.	/
COc1ccc(NS(=O)(=O)c2cc([N+](=O)[O-])ccc2N/N=C\c2c(C)[nH]c3ccccc23)cc1	.	.	.	.	.	.
CCOc1ccc(-n2nc3cc(C)c(N)cc3n2)cc1	59	.	.	.	.	/
SMILES	C8 TRAIL sens	HSP90 refold inh	Platelet DG rel	TROY signal inh	TWEAK-Fn14 inh	PPC-1+TRAIL kill
CCCCCn1c(N)c(-c2nc3ccccc3s2)c2c([N+](=O)[O-])nn(CC)c(=O)c21	.	.	.	.	83	.
CCN1C(=O)C(=O)c2cc(C)ccc21	.	/	/	.	.	/
CC(/C=C1\SC(=S)N(CCCC(=O)Nc2ccc(C(=O)O)cc2)C1=O)=C\c1ccccc1	.	.	.	.	50.0	.
O=C(NC1=NCCS1)c1sc2ccccc2c1Cl	.	.	.	.	.	.
O=C(NCc1ccccc1)c1noc2c1CCCCC2	.	.	.	.	.	.
CN(C(=O)c1ccco1)c1nc2c(s1)CCCC2	59	.	.	.	.	.
CC(O)CC(=O)NOCc1ccccc1 (centres undefined)	.	/	/	.	.	/
Cc1nn(C(C)C(=O)N2CCc3ccccc3C2)c(=O)c2cc3occc3n12 (centres undefined)	.	.	?	.	.	.
O=c1[nH]c(/C(=N\O)c2ccccc2)no1	73.3	.	.	.	.	.
CN(C)c1ccc(/C=N/N=C/c2ccccc2O)cc1	.	.	.	.	59	.
O=C1NC(=O)C(=Cc2ccc(Cl)cc2Cl)S1	.	/	/	54	.	/
Cc1ccc(Cl)c(OCC(=O)Nc2ccccc2C(=O)NC2CC2)c1	.	.	53	.	.	/
COc1ccccc1CNc1nc(NCc2cccc(OC)c2OC)c2sccc2n1	.	/	/	75	76	/
